# Screening data (PubChem BioAssay)
# A549 tox: kills or reduces viability of A549 cells in Nrf2 counter-screen | Potency, µM (series often up to 46 µM), without a hit: at the top dose activity change, negative = cytotoxicity, actives largely listed as inhibitors | AID 504648 | A549 ARE-Fluc cells, CellTiter-Fluor viability, 18-24 h | 390,000 tested, 0.16% active; note: % is set by controls: 0 for no effect and ±100 for the full control effect
#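 A549 ARE_Fluc cells in 5% FBS OPTI-MEM were exposed to compounds in concentration-response for 18-24 h at 37 deg C. Viability was read by CellTiter-Fluor fluorescence (Ex 405/Em 525) after 30 min, before the luciferase read.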
# ELG1 DNA repair: ELG1-dependent DNA repair inhibition | HEK293T ELG1-luciferase reporter, luminescence, 16 h; DNA damage induced by 5-fluorouridine | Potency, µM (top dose mostly 46.1 µM), without a hit: at the highest dose activity change, negative = inhibition, hits mostly inhibitors | 330,000 tested, 2.3% active; note: % is set by controls: 0 for no effect and ±100 for the full control effect; nearly all actives have a fitted effect of over 55% in size
#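 In this reporter screen, reduction of luminescence relative to DMSO vehicle indicated activity. Compounds and 5-fluorouridine were added together to 2,000 cells per well, incubated for 16 hr at 37 °C, then developed with ONE-Glo.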
# Nrf2 block: blocks Nrf2 signaling. A549 ARE-Fluc reporter, luciferase luminescence, 18-24 h. Potency, µM (series often up to 46 µM), for the others: at the top dose activity change, negative = inhibition, hits mostly inhibitors. 360,000 tested, 2.1% active. AID 504444; note: % is set by controls: 0 for no effect and ±100 for the full control effect; nearly all actives have a fitted effect of over 60% in size
#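 A549 ARE_Fluc cells, 5000/well, 5% FBS OPTI-MEM; compounds in dose-response, 18-24 h at 37 °C/5% CO2; CellTiter-Fluor viability read (Ex 405/Em 525), then BugLite luciferase luminescence = Nrf2 activity.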
# Nrf2 activator: activators of Nrf2 (ARE) signaling | AREc32 ARE-luciferase reporter (MCF7-derived line), luminescence, 24 h | Potency, µM (doses to about 46.1 µM), for the others: top-dose activation, usual class: activators | 410,000 tested, 0.31% active; note: % of control where 0% means no effect; nearly all actives have a fitted effect of over 65% in size
#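 ARE activation measured as luciferase luminescence (Steady-Glo, 30 min RT) in AREc32_Fluc cells after 24 hr compound exposure at 37 deg C, 5% CO2; cells seeded overnight at 1000/well in OPTI-MEM, 5% FBS.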
# IDH1 R132H inh: inhibitors of human mutant IDH1 R132H; Potency, µM (highest dose often 76.6 µM), for inactives: at the top dose activity change, negative = inhibition, hits mostly inhibitors; IDH1-R132H enzyme, NADPH consumption, diaphorase/resazurin fluorescence; O75874; 390,000 tested, 0.093% active; note: % is set by controls: 0 for no effect and ±100 for the full control effect; nearly all actives have a fitted effect of over 65% in size
# Target sequence (O75874 whole entry R132H, stated change not applied): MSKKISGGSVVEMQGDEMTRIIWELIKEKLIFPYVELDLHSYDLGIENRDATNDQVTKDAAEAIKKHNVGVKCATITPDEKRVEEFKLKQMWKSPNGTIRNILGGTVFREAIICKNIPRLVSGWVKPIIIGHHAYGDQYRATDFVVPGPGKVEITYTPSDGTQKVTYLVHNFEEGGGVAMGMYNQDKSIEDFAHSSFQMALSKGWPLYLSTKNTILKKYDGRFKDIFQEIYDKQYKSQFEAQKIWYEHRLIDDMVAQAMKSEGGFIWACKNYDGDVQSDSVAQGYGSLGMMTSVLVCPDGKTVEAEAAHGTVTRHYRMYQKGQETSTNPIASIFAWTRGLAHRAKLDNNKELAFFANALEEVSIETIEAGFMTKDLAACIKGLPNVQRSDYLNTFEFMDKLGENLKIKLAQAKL
#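 IDH1-R132H (0.5 ug/mL dispensed) in pH 7.5 Tris buffer was preincubated 30 min with compound, then given a substrate mix of 0.016 mM NADPH and 2 mM alpha-KG for 80 min at room temperature; remaining NADPH was read by diaphorase/resazurin fluorescence.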
# * hit, by the source's call; ? = inconclusive; / = not tested or not shown; [ ] = remark or other dose. Most compounds without a hit are left out; they make up all but 3.8% or so of the library. Calls come from the whole dose curve; as a rule, active = well fitted curve in the direction sought with a large enough effect; inconclusive = small, poorly fitted or top-dose-only effect, or another doubt; inactive = no such curve, though single readings can be large; an effect the other way counts as inactive or inconclusive. Potency is the fitted concentration of half-maximal effect.
SMILES,A549 tox,ELG1 DNA repair,Nrf2 block,Nrf2 activator,IDH1 R132H inh
Cc1cccc(Nc2nc(NCc3ccco3)c3ccccc3n2)c1,-16.5%,?,?,-0.1%,-21.9%
Cc1c(NC(=O)c2cc(-c3ccc(F)cc3)nc3ccccc23)c(=O)n(-c2ccccc2)n1C,-0.1%,8.2µM*,0.5%,2.4%,-3.7%
Cn1c(=O)c2[nH]c(C3CC=CCC3)nc2n(C)c1=O (stereo not given),-4.2%,/,?,-0.5%,2.8%
COc1ccc(N(C)S(=O)(=O)c2cccc(C(=O)Nc3nc4ccccc4[nH]3)c2)cc1,-7.7%,?,23.1µM*,5.5%,-3.9%
Cc1cc2c(s1)c1cnn(Cc3cc(F)cc(F)c3)c(=O)c1n2C,-1.8%,/,15.4%,/,/
COC(=O)c1c(C(=O)OC)c(-c2ccc(Cl)c(Cl)c2)n2c1CCC2,-2.9%[1.84 µM],?,18.4µM*,0.5%,3.0%
Cc1ccc(N(C(=O)c2snc(C(N)=O)c2N)C(C(=O)NCCC(C)C)c2ccco2)cc1 (stereo not given),?,?,23.1µM*,0.4%,-5.3%
O=C1C(Cl)=C(NCc2cccnc2)C(=O)c2ccccc21,?,20.6µM*,?,-3.1%,-3.8%
CN(C)/C(CN1CCN(C=O)CC1)=C1\N=C(c2ccccc2)OC1=O,2.3%,13.0%,23.1µM*,-0.7%,1.5%
CC(C)(C)c1ccc(C(=O)Nc2sc3c(c2C(=O)O)CCC3)cc1,-20.2%,3.66µM*,?,-1.5%,30.0%
Cc1sc(NC(=O)c2cccs2)c(C(N)=O)c1C,3.3%,?,?,10µM*,7.7%
CCOC(=O)C1CCCN(C(=O)c2cc3c(-c4cccc(OC)c4)nn(C)c3s2)C1 (stereo not given),-21.4%,11.6µM*,2.1%,-0.3%,-1.3%
Cc1oc(-c2ccc(Cl)cc2)nc1CN1CCCC(C(=O)NC2CC2)C1 (stereo not given),?,-7.4%,23.9%,1.6%,7.1%
CSC1=NC(C)(C)C=C(/C=C/c2ccc(Cl)cc2Cl)N1,3.4%,0.0%,15.8%,25.1µM*,2.8%
COc1ccccc1NC(=O)CN1CCN(CC(=O)Nc2ccccc2Cl)CC1,6.0%,0.2%,8.2%,-0.8%,-0.8%
COc1ccc(S(=O)(=O)Nc2cccc(C(C)=O)c2)cc1Br,2.2%,?,?,4.7%,9.5%
CCC(C)(C)NC(=O)C(c1ccc(OC)cc1)N(Cc1cccs1)C(=O)CCC(=O)Nc1cc(C)on1 (stereo not given),-14.2%,18.4µM*,-29.9%,0.5%,9.1%
CCc1ccc(C(=O)c2cn(Cc3ccccc3)c3cc(OC)c(OC)cc3c2=O)cc1,20.6µM*,/,?,-0.1%,-3.2%
CCOC(=O)Cc1csc(/N=C/c2c(O)n(-c3ccccc3C(F)(F)F)c(=O)c3ccccc23)n1,-20.2%,13µM*,13µM*,-0.8%,18.7%
CC(Sc1nc(N)cc(N)n1)C(=O)Nc1ccc(N2CCOCC2)cc1 (stereo not given),-1.4%,?,-1.7%,0.0%,9.1%
CCCOC(=O)c1ccc(Oc2cn[nH]c2-c2ccc(OCC(=O)NN)cc2O)cc1,9.2%,18.3µM*,12.9%,0.9%,-2.2%
c1ccc(Nc2nc(N3CCOCC3)nc(N3CCOCC3)n2)cc1,17.7%,?,/,0.1%,-0.8%
Fc1cccc(Cl)c1Cn1nnc2c(NCc3ccccn3)ncnc21,2.3%,-15.2%,-18.7%,0.8%,-3.2%
COc1ccc(CCNC(=O)c2ccc(Cn3c(=O)[nH]c4cc(OC)c(OC)cc4c3=O)cc2)cc1OC,-4.9%,/,-15.4%[9.27 µM],-0.2%,-8.2%
C/C(=C\C(=O)c1ccncc1)Nc1ccccc1O,-9.5%,2.4%,15.7%,14.1µM*,-2.4%
SMILES,A549 tox,ELG1 DNA repair,Nrf2 block,Nrf2 activator,IDH1 R132H inh
O=C(Nc1nc2c(s1)CCCC2)c1cccc(S(=O)(=O)N2CCCc3ccccc32)c1,1.4%,-9.3%,20.6µM*,4.3%,0.6%
Cn1c(CCc2nc3ccccc3[nH]2)nnc1SCC#N,5.5%,20.6µM*,-5.1%,2.7%,1.1%
Cc1ccc(/C=N/Nc2ncc(Cl)cc2Cl)s1,5.8µM*,?,?,3.3%,0.6%
O=C(Nc1ccc(S(=O)(=O)Nc2ncccn2)cc1)C1COc2ccccc2O1 (stereo not given),1.2%,13.7%,?,0.4%,-8.0%
CC(=O)Nc1cccc(NC(=O)C(=O)NCCc2csc3nc(-c4ccccc4F)nn23)c1,-1.3%,/,/,4.6%,0.0%
CCOCCCNC(=O)c1cc(=O)n(Cc2cccc(C)c2)c2ccccc12,0.1%,16.4µM*,4.1%,0.0%,2.9%
COc1ccc2c(c1)[nH]c1c(N3CCSCC3)ncnc12,?,9.2µM*,20.6µM*,2.5%,18.8%
COc1ccccc1OC(C)C(=O)Nc1nc(-c2ccc(S(=O)(=O)N3CCOCC3)cc2)cs1 (stereo not given),?,?,4.4%,0.3%,3.6%
Cc1cccc(NC(=O)c2sc3nc(-c4ccccc4)cn3c2C)c1C,3.1%,/,/,3.2%,-11.5%
COc1cc(NC(=O)NC(C)c2c(-n3cccc3)sc3c2CCN(C)C3)cc(OC)c1 (stereo not given),1.2%,/,/,7.7%,10.4%
CC(C)(C)OC(=O)N1CCC(c2c(C(=O)NCc3cccs3)cnn2-c2cccc(F)c2)CC1,-4.5%,/,-24.3%,-1.1%,3.2%
CN(C1CCCCC1)S(=O)(=O)c1ccc(F)c(C(=O)Nc2ccc(C(F)(F)F)cc2)c1,0.4%,/,/,3.7%,23.6%
COc1ccccc1/C=C\C(=O)NCC(=O)N/N=C/c1ccc(O)cc1O,3.0%,23.1µM*,-13.5%,-0.5%,0.7%
Cc1ccc(CN(C)C(=O)C2CCN(C(=O)Nc3ccccc3)CC2)o1,-0.5%,12.3%,-1.1%,-0.3%,-6.6%
Cc1cc(C(=O)COC(=O)CC2Sc3ccccc3NC2=O)c(C)n1-c1cccc(C(F)(F)F)c1 (stereo not given),1.0%,3.0%,-2.5%,5.6%,2.6%
Cn1nc(-c2ccc(C(=O)Nc3cccc(Cl)c3)cc2)c2ccccc2c1=O,-20.9%,?,6.51µM*,-0.4%,7.1%
COc1cccc(Nc2cc(N3CCOCC3)c3nonc3c2[N+](=O)[O-])c1,-16.8%,?,-11.6%,0.1%,2.2%
Cc1ccc(-n2ncc3c(NCCCN(C)C)ncnc32)cc1Cl,16.4%,/,/,0.7%,-8.5%
